Consider 66 compounds from ChEMBL document CHEMBL3988442, “University of Dundee, Small-Polar-MMV Screening Library” (2021).

Out of some 48,000 compounds screened, about 13,000 (27%) showed an effect of 50% or more. The list shows a part of the results.

The test has as its system Wolbachia pipientis. As to the kind of experiment: Anti-Wolbachia Cell-Based Screen. As to conditions: 5 µM. In kind it is functional. Also on record: scale not given: in the data most compounds retested in dose-response had high values.
For `c1cc(-c2cc(C3CCN(Cc4cncnc4)C3)ccn2)ccn1` (stereo unspecified), the “Percent Effect” value is given as -7.458%. Consider `Cc1nc(C)n(CC2CCCN(Cc3ccc(C(N)=O)cc3)C2)n1` (stereo unspecified), for which the “Percent Effect” value is reported as -2.004%. For `Cc1ccccc1C(=O)NC[C@@H]1CCN(C(=O)c2cscn2)C[C@H]1O`, the “Percent Effect” value is recorded as 3.097%.

On to `O=C(CCc1cc(O)no1)N1CCC(Cc2ccc(F)cc2)CC1`, for which the “Percent Effect” value is recorded as -4.234%. In the case of `CC(C)(C)C(=O)N1CCCc2c(cnn2-c2ccccc2)C1`, the “Percent Effect” value is 70.74%. The same measure for `CCc1c(C(=O)N2CC(C)OC(C)(C)C2)cnn1-c1ccccn1` (stereo unspecified): -9.37%.

`CCN(CCn1cccn1)Cc1nc(-c2ccccc2F)oc1C`: the “Percent Effect” value is given as 1.604%. In the case of `O=C(Cc1ccsc1)N1CCn2cc(Cn3cncn3)nc2C1`, the “Percent Effect” value is on record as 4.087%. Turning to `CC(C)N1CC[C@H]2[C@H](C[C@@H](Cn3cccn3)N2c2nccs2)C1.O=C(O)C(F)(F)F.O=C(O)C(F)(F)F.O=C(O)C(F)(F)F`, the “Percent Effect” value came out at 108.8%. The same measure for `CCOc1cccc(CN2CCCn3nc(CNS(C)(=O)=O)cc3C2)c1`: -2.285%. Take `Cc1nc2c(c(N(C)C)n1)CCN(C(=O)c1sccc1S(N)(=O)=O)C2`: the “Percent Effect” value is -20.97%. Regarding `CN1CC(c2cc(O)nc(NCc3cccc(F)c3)n2)CC1=O` (stereo unspecified), the “Percent Effect” value amounted to 104.4%. As to `CC1CCN(C(=O)CSc2nc3c(cnn3CCO)c(=O)[nH]2)CC1`, the “Percent Effect” value came out at 123.1%. Take `COc1ccc2c(C)c(C(=O)N3CCC(NC(C)=O)C3)oc2c1` (stereo unspecified): the “Percent Effect” value is recorded as 4.828%. For `O=C(C1CCOCC1)N1CC[C@@](O)(c2ccccc2)[C@H]2CCCC[C@@H]21`, the “Percent Effect” value is reported as 1.669%.

Regarding `O=C(CCc1c(F)cccc1F)N1CCCCC1Cn1cccn1` (stereo unspecified), the “Percent Effect” value was found to be 126.8%. For `O=C(CCCNCc1ccc(Cl)c2cccnc12)NC1CC1`, the “Percent Effect” value is -3.748%. As for `Cc1ccc(CN(Cc2ccccn2)C(=O)[C@H]2CC[C@@H](N)C2)s1`, the “Percent Effect” value is -33.4%. With `CNC(=O)C1(CCCc2ccncc2)CCN1.O=C(O)C(F)(F)F` (stereo unspecified), the “Percent Effect” value is on record as 127.6%. Consider `Cc1cccc(-c2nccnc2C2CCN(C)CC2)c1C`, for which the “Percent Effect” value is on record as 64.83%. Consider `O=C(CCc1ccco1)Nc1ccc(Br)cn1`, for which the “Percent Effect” value is -1.221%. As for `Cc1ccc(CN2CC3(CCN(S(=O)(=O)c4ccccc4)C3)C2)o1`, the “Percent Effect” value was determined as -20.52%. The same measure for `Cc1ccccc1-c1cncc(C2CCN(Cc3ccccn3)CC2)n1`: 93.34%; for `COc1cccc(OC2CN(C(=O)c3ccnc(OC)c3)C2)c1`: 6.103%.

In the case of `Cc1nn(C)c2ncc(NC(=O)N(C)Cc3cnn(C)c3)cc12`, the “Percent Effect” value is given as 3.959%. `CN(Cc1ccco1)[C@@H]1CN(Cc2ccc(F)cc2)[C@@H]2CCCO[C@H]12.O=C(O)C(F)(F)F.O=C(O)C(F)(F)F`: the “Percent Effect” value is given as 1.532%. Consider `CCC1=N[C@@]2(CC[C@@H]3CN(Cc4ccccc4C)C[C@@H]32)C(=O)N1.O=C(O)C(F)(F)F`, for which the “Percent Effect” value was determined as -9.167%. For the compound `CN(C)C(=O)c1cccnc1SCc1ccccc1Cl`, the “Percent Effect” value was found to be 128.1%. Then `CC(C)[C@H]1CN(Cc2ccccn2)C[C@@H]1NS(=O)(=O)C1CC1`, with -5.384%; and `O=C(C1CC1)N1CCC(c2nc(-c3ccccc3)n[nH]2)CC1`, with -8.829%. With `CCC(=O)N1CCC2(COCc3c(C)nc(NCc4ccco4)nc32)C1` (stereo unspecified), the “Percent Effect” value came out at 0.949%.

For the compound `CS(=O)(=O)N1CCC(CNc2cc(Cl)ccc2C#N)CC1`, the “Percent Effect” value was 125.4%.

For the compound `CN1CC2(CCN(CCCOCc3ccccc3)CC2)OC1=O`, the “Percent Effect” value is recorded as 106.4%. Turning to `CN1CCc2c(sc3c2C(=O)NC(/C=C/c2ccccc2)N3)C1` (stereo unspecified), the “Percent Effect” value is 102.8%. The same measure for `CCNS(=O)(=O)C1CCN(C(=O)c2ccc(F)cc2)C1` (stereo unspecified): 4.07%; for `COCCNC(=O)c1ccc2c(=O)n3c(nc2c1)CCN(C)CC3`: 94.74%; for `CO[C@@H]1CCN(S(=O)(=O)c2cn(C)cn2)[C@H]1Cc1ccncc1.O=C(O)C(F)(F)F`: 7.215%.

For the compound `CCS(=O)(=O)NCC(=O)N(C1CC1)C1Cc2ccccc2C1`, the “Percent Effect” value is reported as 0.1274%. The same measure for `CC(C)c1nnc2n1CCN(C(=O)c1ccc(S(C)(=O)=O)cc1)C2`: -9.775%; for `CN(C)S(=O)(=O)N1CCCC(CCC(=O)Nc2ccc(Cl)cc2)C1` (stereo unspecified): 1.788%.

As to `CCCC(C)N(C)Cc1nnc(-c2ccc(Br)s2)o1` (stereo unspecified), the “Percent Effect” value is reported as -85.49%.

For the compound `Cc1ccc(CN2CC[C@@H](N3CCOCC3)[C@@H]2Cc2cccnc2)o1.O=C(O)C(F)(F)F.O=C(O)C(F)(F)F.O=C(O)C(F)(F)F`, the “Percent Effect” value is reported as -6.789%. With `COc1ccc(NC(=O)N2CCCCCC2c2ccncc2)cn1` (stereo unspecified), the “Percent Effect” value is on record as -7.407%. In the case of `Cc1noc(CN(Cc2ccc3c(c2)OCO3)Cc2ccc(C)o2)n1`, the “Percent Effect” value is recorded as 1.784%. Take `CO[C@H]1CNC[C@@H]1NC(=O)c1cc(C)nc2c(C)c(C)ccc12`: the “Percent Effect” value is listed as -8.867%. On to `CCn1ccnc1CN1CCN(Cc2ccccn2)CC1C` (stereo unspecified), for which the “Percent Effect” value is on record as -25.03%. The same measure for `O=C(O)[C@@H]1CN(C2CCOCC2)C[C@H]1C1CC1`: 12.44%; for `CN(CC1CC1)C(=O)CN1CCCC1c1cnn(C)c1` (stereo unspecified): -56.85%; for `Cc1ccc(OCC(O)CN(C)CC(=O)Nc2cc(C)on2)c(C)c1` (stereo unspecified): 9.432%. As to `CC(C)(C)C(Cn1ccnc1)NC(=O)NCc1ccco1` (stereo unspecified), the “Percent Effect” value amounted to 10.62%.

Take `Cn1cccc1-c1cc(C(=O)N2CCCC2C(F)(F)F)[nH]n1` (stereo unspecified): the “Percent Effect” value is recorded as 19.39%.

As for `C[S+]([O-])CCCNCc1cc(F)ccc1Br` (stereo unspecified), the “Percent Effect” value is 11.95%. With `Cc1nsc(N2CCCN(C(=O)NCc3cccnc3)CC2)n1`, the “Percent Effect” value is listed as -3.745%. Take `CN(Cc1cc(F)cc2cccnc12)CC1CCN(CCO)CC1`: the “Percent Effect” value was -1.587%.

On to `CCCOCCN1CCc2[nH]c(-c3ccccc3)nc2C1`, for which the “Percent Effect” value was -7.69%. The same measure for `Cc1nc(CN2CCCC(N(C)Cc3nnsc3Cl)C2)no1` (stereo unspecified): -2.376%. As for `Cc1nc(CN2CCCC(CCc3ccc(F)c(F)c3)C2)c[nH]1` (stereo unspecified), the “Percent Effect” value is -4.452%. Regarding `O=C(c1ccc2c(c1)CCC2)N1CCCCC1C1OCCO1` (stereo unspecified), the “Percent Effect” value is on record as -21.29%. Then `Cn1ccnc1CN1CCC2(CC(=O)N(c3cccc(F)c3)C2)C1.O=C(O)C(F)(F)F` (stereo unspecified), with 10.35%; and `CN(C)CCCN(Cc1cnn(C)c1)Cc1ccco1.O=C(O)CC(O)(CC(=O)O)C(=O)O`, with 115.2%. Take `CC(C)n1cc(CN2CCCN(C(=O)C3CCCN3C)CC2)cn1` (stereo unspecified): the “Percent Effect” value was found to be 115.6%. As for `O=C(c1cnc(O)c(Cl)c1)N1CCCC(c2nccs2)C1` (stereo unspecified), the “Percent Effect” value is recorded as 105%. For the compound `O=C(O)C(F)(F)F.O=C(c1ccc(F)cc1)N1C[C@@H]2CCN(c3cccnc3)C[C@@H]2C1`, the “Percent Effect” value is 11.69%. Turning to `Cn1cc(CN2CCC(CCC(=O)Nc3ccccc3Cl)CC2)cn1`, the “Percent Effect” value is recorded as 1.121%.

In the case of `O=C(NCC1CC1)C1CSCN1S(=O)(=O)c1cccc(F)c1` (stereo unspecified), the “Percent Effect” value is -6.551%.

Take `CSc1ccc(CNCCS(=O)(=O)N2CCOCC2)cc1`: the “Percent Effect” value is listed as -30.29%.
